Read-out in test [1]: Urokinase-type plasminogen activator receptor (uPAR), PLAUR (gene 5329)
In words: BSK_BE3C_uPAR: BioMAP Diversity Plus: BE3C Assay for Urokinase-type plasminogen activator receptor (uPAR) Biomarker Activity (AID 2283039).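 Also: uPAR protein level measured by ELISA on the cells; cells exposed to compound for one day before measurement.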 The settings on record: primary human bronchial epithelial cells; actives raise or lower the signal. An outline of the steps: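 Human bronchial epithelial primary cells; chemical exposure 24 h; uPAR by ELISA; bidirectional fit vs DMSO control.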

Read-out in test [2]: Interleukin-6 (IL6), IL6 (gene 3569)
In words: BSK_CASM3C_IL6: BioMAP Diversity Plus: CASM3C Assay for Interleukin-6 (IL6) Biomarker Activity for (AID 2283040). The settings on record: primary human coronary artery smooth muscle cells; actives raise or lower the signal.

Read-out in test [3]: Tissue plasminogen activator (tPA), PLAT (gene 5327)
In words: BSK_BE3C_tPA: BioMAP Diversity Plus: BE3C Assay for Tissue plasminogen activator (tPA) Biomarker Activity (AID 2283041).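 Also: tPA level quantified by ELISA one day after compound addition.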 The note with it: primary human bronchial epithelial cells; actives raise or lower the signal. The method, boiled down: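 Primary human lung bronchial epithelial cultures receive test chemical; after 24 h, tPA is quantified by ELISA, and gain or loss of signal is fitted bidirectionally relative to DMSO baseline.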

Read-out in test [4]: Interleukin-8 (IL8), CXCL8 (gene 3576)
In words: BSK_CASM3C_IL8: BioMAP Diversity Plus: CASM3C Assay for Interleukin-8 (IL8) Biomarker Activity (AID 2283042).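 Also: IL-8 protein level quantified by ELISA.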 The note with it: primary human coronary artery smooth muscle cells; actives raise or lower the signal.

Read-out in test [5]: Human Leukocyte Antigen - DR isotype (HLADR), HLA-DRA (gene 3122)
In words: BSK_CASM3C_HLADR: BioMAP Diversity Plus: CASM3C Assay for Human Leukocyte Antigen - DR isotype (HLADR) Biomarker Activity (AID 2283043).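 Also: cell-surface HLA-DR protein level quantified by ELISA.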 The settings on record: primary human coronary artery smooth muscle cells; actives raise or lower the signal.

Read-out in test [6]: Macrophage colony-stimulating factor (MCSF), CSF1 (gene 1435)
In words: BSK_CASM3C_MCSF: BioMAP Diversity Plus: CASM3C Assay for Macrophage colony-stimulating factor (MCSF) Biomarker Activity (AID 2283044).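 Also: M-CSF protein amount quantified by ELISA after 24 h exposure.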 The settings on record: primary human coronary artery smooth muscle cells; actives raise or lower the signal.

Read-out in test [7]: Low-density lipoprotein receptor (LDLR), LDLR (gene 3949)
In words: BSK_CASM3C_LDLR: BioMAP Diversity Plus: CASM3C Assay for Low-density lipoprotein receptor (LDLR) Biomarker Activity (AID 2283045).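 Also: LDLR protein level on the cell surface quantified by ELISA.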 The note with it: primary human coronary artery smooth muscle cells; actives raise or lower the signal.

Read-out in test [8]: Monocyte Chemoattractant Protein-1 (MCP1), CCL2 (gene 6347)
In words: BSK_CASM3C_MCP1: BioMAP Diversity Plus: CASM3C Assay for Monocyte Chemoattractant Protein-1 (MCP1) Biomarker Activity (AID 2283046).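 Also: MCP-1 level quantified by ELISA 24 h after dosing.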 The settings on record: primary human coronary artery smooth muscle cells; actives raise or lower the signal.

The nature of test [9]: BSK_CASM3C_Proliferation: Cell Proliferation Assessment in the BioMAP Diversity Plus: CASM3C Assay (AID 2283047).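 Also: sulforhodamine B total protein stain as relative cell number at 560 nm; sub-confluent cells exposed 48 h before staining; fitted both ways against DMSO so gain or loss of cell number.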 The settings on record: primary human coronary artery smooth muscle cells.
Read-out in test [10]: Monokine induced gamma interferon (MIG), CXCL9 (gene 4283)
In words: BSK_CASM3C_MIG: BioMAP Diversity Plus: CASM3C Assay for Monokine induced gamma interferon (MIG) Biomarker Activity (AID 2283048).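 Also: MIG protein level measured by ELISA.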 The note with it: primary human coronary artery smooth muscle cells; actives raise or lower the signal.

Read-out in test [11]: serum amyloid A (SAA), SAA1 (gene 6288)
In words: BSK_CASM3C_SAA: BioMAP Diversity Plus: CASM3C Assay for serum amyloid A (SAA) Biomarker Activity (AID 2283049).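 Also: SAA protein level quantified by ELISA.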 The note with it: primary human coronary artery smooth muscle cells; actives raise or lower the signal.

Test [12] is described as follows: BSK_CASM3C_SRB: Viability Assessment in the BioMAP Diversity Plus: CASM3C Assay (AID 2283050).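 Also: total protein by SRB staining as cytotoxicity measure in parallel cultures; cells exposed to compound for 24 h.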 The note with it: primary human coronary artery smooth muscle cells.
Read-out in test [13]: Thrombomodulin, THBD (gene 7056)
In words: BSK_CASM3C_Thrombomodulin: BioMAP Diversity Plus: CASM3C Assay for Thrombomodulin Biomarker Activity (AID 2283051).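 Also: thrombomodulin protein level measured by ELISA 24 h after dosing.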 The settings on record: primary human coronary artery smooth muscle cells; actives raise or lower the signal.

Read-out in test [14]: Tissue Factor, F3 (gene 2152)
In words: BSK_CASM3C_TissueFactor: BioMAP Diversity Plus: CASM3C Assay for Tissue Factor Biomarker Activity (AID 2283052).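 Also: cell surface tissue factor protein level read by ELISA.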 The settings on record: primary human coronary artery smooth muscle cells; actives raise or lower the signal.

Read-out in test [15]: Interferon-gamma inducible Protein 10 (IP10), CXCL10 (gene 3627)
In words: BSK_hDFCGF_IP10: BioMAP Diversity Plus: hDFCGF Assay for Interferon-gamma inducible Protein 10 (IP10) Biomarker Activity (AID 2283053). The settings on record: primary human foreskin fibroblasts; actives raise or lower the signal. The method, boiled down: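 Primary foreskin fibroblasts, human; 24 h compound exposure; IP-10 by ELISA; bidirectional fit vs DMSO.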

Read-out in test [16]: Urokinase-type plasminogen activator receptor (uPAR), PLAUR (gene 5329)
In words: BSK_CASM3C_uPAR: BioMAP Diversity Plus: CASM3C Assay for Urokinase-type plasminogen activator receptor (uPAR) Biomarker Activity (AID 2283054).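 Also: cell-surface uPAR protein level quantified by ELISA.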 The note with it: primary human coronary artery smooth muscle cells; actives raise or lower the signal.

Read-out in test [17]: Vascular cell adhesion molecule 1 (VCAM1), VCAM1 (gene 7412)
In words: BSK_CASM3C_VCAM1: BioMAP Diversity Plus: CASM3C Assay for Vascular cell adhesion molecule 1 (VCAM1) Biomarker Activity (AID 2283055).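 Also: VCAM-1 protein level quantified by ELISA on the cells.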 The note with it: primary human coronary artery smooth muscle cells; actives raise or lower the signal.

Read-out in test [18]: Epidermal growth factor receptor (EGFR), EGFR (gene 1956)
In words: BSK_hDFCGF_EGFR: BioMAP Diversity Plus: hDFCGF Assay for Epidermal growth factor receptor (EGFR) Biomarker Activity (AID 2283057). The settings on record: primary human foreskin fibroblasts; actives raise or lower the signal. An outline of the steps: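 hDFCGF system, primary human foreskin fibroblasts; compound 24 h; EGFR measured by ELISA; DMSO = negative control/baseline; bidirectional fitting.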

Read-out in test [19]: Interleukin-8 (IL8), CXCL8 (gene 3576)
In words: BSK_hDFCGF_IL8: BioMAP Diversity Plus: hDFCGF Assay for Interleukin-8 (IL8) Biomarker Activity (AID 2283058). The settings on record: primary human foreskin fibroblasts; actives raise or lower the signal. The method, boiled down:
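ELISA read-out of IL-8 from primary human foreskin fibroblast cultures taken 24 h after dosing; values are bidirectional fits relative to DMSO vehicle.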

Activity calls are given as the source filed them. The calls were made as follows: active = hit-call score of the fitted dose curve at least 0.9, where 1 is the maximum; inactive = score below 0.9.

As for `O=C(O)c1c(Cl)ccc2cc(Cl)cnc12`, the result in test [1], in test [2], in test [3], in test [4], in [5] and in test [6] was inactive. For the same molecule, the outcome in test [7], in [8], in test [9], in test [10], in test [11] and in test [12] was inactive. In addition, the result in test [13], in test [14], in test [15], in [16], in [17] and in test [18] was inactive. Further, the outcome in [19] was inactive.

As to `O=c1n(Cl)c(=O)n(Cl)c(=O)n1Cl`, the result in test [1], in test [2], in [3], in test [4], in test [5] and in test [6] was inactive. Besides, the outcome in [7], in [8], in [9], in test [10], in test [11] and in [12] was inactive. Besides, the outcome in test [14], in [16], in test [17], in test [18] and in test [19] was inactive. For the same molecule, the figures for the half-maximal activity concentration (AC50) in test [13] and in test [15] were 12.7 µM (active) and 20 µM (active), respectively.

Regarding `Nc1cnn(-c2ccccc2)c(=O)c1Cl`, the result in test [1], in test [2], in [3], in test [4], in test [5] and in test [6] was inactive. Also, the outcome in test [7], in test [8], in [9], in test [10], in test [11] and in [12] was inactive. Besides, the result in test [13], in test [14], in test [15], in test [16], in test [17] and in test [18] was inactive. Besides, in test [19], the result was inactive.

For the molecule `CC(C)(C)C(=O)C(Oc1ccc(Cl)cc1)n1cncn1` (stereo unspecified), the outcome in test [1], in test [2], in [3], in [4], in test [5] and in test [6] was inactive. For the same molecule, the outcome in test [7], in test [8], in test [9], in [10], in test [11] and in test [12] was inactive. Further, the result in test [13], in test [14], in test [15], in test [16], in test [17] and in [18] was inactive. In [19], the outcome was inactive.

In the case of `CS(=O)(=O)c1ccc(C(=O)C2C(=O)CCCC2=O)c([N+](=O)[O-])c1`, the outcome in test [1], in test [2], in test [3], in test [4], in test [5] and in test [6] was inactive. Moreover, the result in test [7], in test [8], in [9], in [10], in test [11] and in test [12] was inactive. The outcome in test [13], in test [14], in test [15], in [16], in [17] and in test [18] was inactive. For the same molecule, in test [19], the result was inactive.

With `CC1(C)CON(Cc2ccccc2Cl)C1=O`, the result in test [1], in test [2], in test [3], in test [4], in test [5] and in [6] was inactive. Moreover, the result in test [7], in test [8], in test [9], in test [10], in test [11] and in [12] was inactive. The result in test [13], in [14], in test [15], in test [16], in test [17] and in [18] was inactive. Further, the outcome in test [19] was inactive.

On to `COCC(=O)N(c1c(C)cccc1C)C(C)C(=O)OC` (stereo unspecified), for which the outcome in [1], in [2], in [3], in test [4], in test [5] and in [6] was inactive. Besides, the outcome in [7], in [8], in test [9], in [10], in test [11] and in test [12] was inactive. Also, the outcome in test [13], in test [14], in [15], in test [16], in test [17] and in test [18] was inactive. Moreover, the result in test [19] was inactive.

Turning to `O=C(Nc1ccccc1-c1ccc(Cl)cc1)c1cccnc1Cl`, the outcome in test [1], in test [2], in [3], in test [4], in test [5] and in test [6] was inactive. Also, the outcome in test [7], in test [8], in [9], in [10], in test [11] and in test [12] was inactive. For the same molecule, the result in test [13], in test [14], in test [15], in test [16], in test [17] and in test [18] was inactive. Further, the outcome in test [19] was inactive.

For the molecule `O=P(O)(O)CCCl`, the result in test [1], in [2], in test [3], in [4], in test [5] and in test [6] was inactive. Besides, the result in test [7], in test [8], in [9], in test [10], in test [11] and in test [12] was inactive. For the same molecule, the outcome in test [13], in test [14], in test [15], in test [16], in test [17] and in [18] was inactive. The result in test [19] was inactive.

For the origin of these results see PubChem BioAssay (EPA / NIEHS).
